Pf growth 48h – Primary qHTS for delayed death inhibitors of the malarial parasite plastid, 48 hour incubation. P. falciparum luciferase growth in erythrocytes, 48 h. AID 504832, 2011. Potency, µM (titrated, usually from 28.7 µM), usual class: inhibitors. hit rate 5.9% among 310,000
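In quantitative HTS format, infected erythrocytes bearing luciferase-reporter parasites were treated for a single generation at 37 C. Luminescence after adding detection reagent served as the growth measure.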
CHX counter – Cycloheximide Counterscreen for Small Molecule Inhibitors of Shiga Toxin. max response, %. cell reporter, cycloheximide protein synthesis inhibition counterscreen. hit rate 12% among 300,000; in the data active = max response mostly above about 13%, no sharp cut-off; inactive = mostly below about 14%; also: read at 38.3 µM for the half of the compounds with a filed dose
Shiga inhibitor – A qHTS for Small Molecule Inhibitors of Shiga Toxin. inhibition, % at 38.7 µM. Vero cells, Shiga toxin protein synthesis inhibition reporter. hit rate 9.2% among 290,000; in the data active = inhibition mostly above about 28%, no sharp cut-off; inactive = mostly below about 43%
Pf growth 96h – Primary qHTS for delayed death inhibitors of the malarial parasite plastid, 96 hour incubation | P. falciparum luciferase reporter growth, 96 h | Potency, µM (top dose mostly 28.7 µM), most hits filed as inhibitors | hit rate 6.9% among 320,000
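Cell-based qHTS: luciferase-tagged P. falciparum in erythrocytes (2% hematocrit, 0.05% parasitemia final) incubated with compounds for 96 hours, 37 C, 5% CO2; luciferase detection reagent then added and luminescence measured.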
Numbers stand for hits; . = inactive; ? = inconclusive; / = no result given; + = active, no number; [ ] = remark or other dose. In the library only some 21% were active in any assay of this set; here they are far more common. Unless noted, calls follow the shape of the dose curve; as a rule, active = well fitted inhibition curve with a large enough effect; inconclusive = small, poorly fitted or top-dose-only effect, or another doubt; inactive = no such curve, though single readings can be large or run the other way.

SMILES	Pf growth 48h	CHX counter	Shiga inhibitor	Pf growth 96h
CC(=O)N[C@@H]1[C@@H](O)[C@@H]2OC(c3ccccc3)OC[C@H]2O[C@@H]1N=[N+]=[N-] (some centres not stated)	.	.	.	.
S=C(NCCCN1CCOCC1)Nc1ccc(-c2nc3ccccc3[nH]2)cc1	?	.	.	?
Cc1c(C(=O)O)cccc1-c1ccc(/C=N/n2cnnc2)o1	/	28	.	.
COc1ccccc1NC(=S)N(Cc1ccco1)Cc1cc2cc(C)cc(C)c2[nH]c1=O	3.29µM	.	.	.
COCCCN=Cc1c(-c2ccccc2)[nH]n(-c2nc3ccccc3s2)c1=O	?	16.2	.	.
COc1ccc(N(CC(=O)NCc2cccs2)S(=O)(=O)c2c(C)nn(C)c2C)cc1	/	.	.	?
NCc1ccc(-c2nc3ccccc3o2)cc1	.	59.5	92.6	/
OC(CNCC1CCCO1)Cn1c2ccccc2c2ccccc21 (configuration not stated)	4.7µM	.	.	?
Cc1nc(N2CCN(S(=O)(=O)c3ccccc3C#N)CC2)c2c(-c3ccccc3)csc2n1	10µM	/	/	?
CCN1C(=O)S/C(=C/c2ccc(Sc3nc4ccccc4[nH]3)o2)C1=O	.	.	.	9.3µM
O=C(O)c1ccc(-c2ccc(/C=N/Nc3ccc([N+](=O)[O-])cc3)o2)cc1	.	16	92	.
CCOc1ccc(S(=O)(=O)N2CCC(C(=O)OC(C)C(=O)N(C)C3CCCCC3)CC2)cc1 (configuration not stated)	?	.	.	?
CC(=O)/C(=C/c1ccccc1)C(=O)Nc1ccccc1C	.[1.15 µM]	.	.	.
O=C1N(CN2CCN(Cc3ccccc3)CC2)c2ccccc2C12OCCCO2	.	.	.	.
CN(c1ccc(C(=O)NCCSC(C)(C)C)cc1)S(C)(=O)=O	.	37	140	/
CCSc1nc2nc(C)cc(C)n2n1	.	.	.	12µM
COc1ccc(OC)c(C(c2nnnn2C2CCCC2)N2CCc3ccccc3C2)c1 (configuration not stated)	2.9µM	.	.	.
O=C(CCSc1ccccc1)NCCN1CCOCC1	.	.	.	/
CCNC(=S)Nc1ccc(C)c(S(=O)(=O)Nc2ccccc2OC)c1	.	.	.	.
CCN1C(=O)NC(=O)/C(=C\c2ccc(N3CCOCC3)cc2OC)C1=O	.	67	56	.
COc1c(F)c(F)cc2c(=O)c(C(=O)O)cn(C3CC3)c12	.[0.00184 µM]	.	.	.
C=CCSc1nc2nc(C)cc(C)n2n1	.	.	.	0.33µM
Cc1cccc(NS(=O)(=O)c2cc(C(=O)N3CCOCC3)ccc2Cl)c1	.	.	.	?
Cc1ccc(C(=O)N(C)CC(=O)Nc2ccc(F)c(F)c2F)o1	.	.	.	.
C=CCc1c(C)nc(SCc2ccccc2)[nH]c1=O	.	16	.	.
SMILES	Pf growth 48h	CHX counter	Shiga inhibitor	Pf growth 96h
CCOC(=O)c1[nH]c2cc(OC)c(OC)cc2c1NC(=O)CN1CCN(c2ccc(OC)cc2)C(C)C1 (configuration not stated)	9.28µM	.	.	/
CCN(CC)C(=O)CC(c1cc(OC)c(OC)c(OC)c1)c1c(OC)cc(OC)c2ccc(=O)oc12 (configuration not stated)	11.7µM	.	.	11.7µM
O=c1[nH]c2cc(S(=O)(=O)CCO)ccc2o1	.	.	.	.
O=c1[nH]c2cc3c(cc2cc1CN(CC1CCCO1)S(=O)(=O)c1ccc(Cl)cc1)OCCO3 (configuration not stated)	.	67	183	12µM
COc1cc2nc(Nc3ccc(C)c(Cl)c3)nc(N)c2cc1OC	0.59µM	.	.	.
CC(=O)NC(CCS(C)(=O)=O)C(=O)Nc1ccc2c(c1)OCO2 (configuration not stated)	.	.	.	.
O=C(CN1CCCCCC1)Nc1ccccc1[N+](=O)[O-]	.	.	/	.
O=c1cc(CSc2nnc(-c3ccccc3)o2)c2ccccc2[nH]1	.	10	.	?
CCN(CC)C(=O)c1cn(-c2ccccc2)nc1-c1ccc2c(c1)OCCO2	?	.	.	.
CCCc1cc(=O)[nH]c(SCC(=O)Nc2ccc(Cl)c(S(=O)(=O)N3CCOCC3)c2)n1	.	/	/	?
N#Cc1ccc(/C=N/NC(=O)CCc2ccc(S(=O)(=O)N3CCOCC3)cc2)cc1	?	.	.	6.6µM
c1ccc(N2CCN(c3cnc4ccccc4n3)CC2)cc1	/	62.0	145.6	.
COCC(=O)N1CCC(Oc2ccc(C(=O)NC(C)c3nccs3)cc2)CC1 (configuration not stated)	.	.	.	.
CCn1cc(C(=O)N2CCN(c3ccc(C(C)=O)cc3)CC2)c2cc(OC)c(OC)cc2c1=O	?	.	.	?
O=C(c1cccs1)n1nc(-c2ccco2)nc1SCc1ccccc1	/	26	41	?
Cc1noc(C)c1CSCC(=O)N(C)CC(=O)Nc1ccccc1Cl	.	.	.	?
COc1ccc(N(C)S(=O)(=O)c2c(C)[nH]c(=O)[nH]c2=O)c(OC)c1	.	.	.	6.6µM
O=C(C1CCN(S(=O)(=O)c2ccc(Cl)cc2)CC1)N1CCOCC1	/	.	.	.
O=C(CSc1nc2ccccc2s1)N1CCOCC1	.	29	+	?
CN(Cc1ccccc1)C(=O)c1cc(-c2ccc(Br)cc2)on1	.	20.7	68.9	?
COc1cccc(NC(=O)COC(=O)c2ccco2)c1	.	12	41	.
CC1=Nc2ccccc2N=C(NC(=O)CSC(=S)N2CCN(C)CC2)C1c1ccccc1 (configuration not stated)	?	.	.	?
O=C(NC1CCCCC1)N(Cc1ccc(F)cc1)Cc1nc2ccccc2c(=O)[nH]1	10.4µM	.	.	.
Cn1cccc1C(=S)N=P(C1CCCCC1)(N1CCOCC1)N1CCOCC1	/	.	.	8.3µM
O=C(N/N=C/c1c[nH]c2ccccc12)c1ccc2c(c1)OCCO2	.	54.7	93.5	.
SMILES	Pf growth 48h	CHX counter	Shiga inhibitor	Pf growth 96h
Cc1cc(C)n2cc(CSc3ncn[nH]3)nc2n1	.	.	.	.
Cc1ccc(S(=O)(=O)N(C)CC(=O)O/N=C(\N)c2ccccn2)cc1	.	.	.	?
CCCN1CCC(=O)N(C(CSc2ccc(C)cc2)CC(C)C)CC1 (configuration not stated)	/	42	77	/
CSc1ccccc1NC(=O)C1=CC(c2ccc(C)cc2)=NS(=O)(=O)N1C	.	.	.	.
Cc1ccc(C(=O)Nn2c(C)nc3ccccc3c2=O)cc1C	.	.	.	13.1µM
NC1=NC(=O)/C(=C/c2c(OS(=O)(=O)c3ccc(Cl)cc3)ccc3ccccc23)S1	.	.	.	.
COc1ccc(C(=O)OCC(=O)c2ccccc2)cc1S(=O)(=O)N1CCOCC1	/	.	.	.
C/C(=N\N1CCN(C)CC1)c1ccc(Cl)c(Cl)c1	.	.	.	.
C/C(=N\NC(=O)c1ccc(-c2ccccc2)cc1)c1ccco1	?	.	.	?

Bioassay records from PubChem BioAssay.
